Rows were chosen to be rich in hits. Some 8.7% of all compounds tested hit in one or more screens of this group.
Pf growth 96h = P. falciparum growth inhibition at 96 hours | Potency, µM (titrated, usually from 28.7 µM), for inactives: at the highest dose activity change, negative = inhibition, actives largely listed as inhibitors | P. falciparum luciferase reporter growth, 96 h | 6.9% of 320,000 active | AID 504834
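Cell-based qHTS: luciferase-tagged P. falciparum in erythrocytes (2% hematocrit, 0.05% parasitemia final) incubated with compounds for 96 hours, 37 C, 5% CO2; luciferase detection reagent then added and luminescence measured.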
Pf growth 48h = P. falciparum growth inhibition at 48 hours (one generation); P. falciparum luciferase growth in erythrocytes, 48 h; 5.9% of 310,000 active; Potency, µM (doses to about 28.7 µM), for the others: at the top dose activity change, negative = inhibition, most hits filed as inhibitors
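Luciferase-expressing P. falciparum in infected erythrocytes (2% hematocrit, 0.1% parasitemia final) in RPMI 1640/0.5% Albumax were exposed to compound for 48 hours at 37 C, 5% CO2; growth read as luminescence.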
AMA1 RON2 block = AMA1-RON2 (P. falciparum) interaction inhibition. AlphaScreen AMA1-biotinylated RON2 peptide binding. Potency, µM (doses to about 58.2 µM), without a hit: at the highest dose activity change, negative = inhibition, hits mostly inhibitors. 0.2% of 360,000 active;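 further: 0% = vehicle wells and -100% = peptide control; nearly all actives have a fitted effect of over 45% in size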
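AMA1 (3D7) with his tag at 25 nM final met compounds first, then biotinylated RON2 peptide at 25 nM; detection used donor plus acceptor beads, 10 µg/mL apiece, read by AlphaScreen after 30 min at room temperature.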
VACV mCherry inh = inhibitors of vaccinia virus infection (mCherry reporter signal); Potency, µM (titrated, usually from 36.5 µM), for inactives: at the top dose activity change, negative = inhibition, hits mostly inhibitors; Vaccinia virus mCherry reporter infection, fluorescence; AID 720579; 0.63% of 310,000 active; calls by dose curve; tested in A549 cells; further: nearly all actives have a fitted effect of over 35% in size
VACV Venus inh = vaccinia inhibition (Venus reporter); Vaccinia virus Venus reporter expression, fluorescence; Potency, µM (titrated, usually from 36.5 µM), for the others: top-dose activity change, negative = inhibition, most hits filed as inhibitors; 0.46% of 330,000 active; calls by dose curve; tested in A549 cells; further: nearly all actives have a fitted effect of over 30% in size
* = called active by the depositor; i = inactive; ? = inconclusive; nt = no result given. Unless noted, the call rests on the fitted dose curve; in most records, active means well fitted curve in the direction sought with a large enough effect; inconclusive means small, poorly fitted or top-dose-only effect, or another doubt; inactive means no such curve, though single readings can be large; an effect the other way counts as inactive or inconclusive. Unless noted, on the % scale 0 is the no-effect control and ±100 the full control effect; potency means the concentration at half of the fitted maximal effect.

SMILES	Pf growth 96h	Pf growth 48h	AMA1 RON2 block	VACV mCherry inh	VACV Venus inh
CN1CCN(c2nc3ccccn3c(=O)c2C=O)CC1	11.7%	0.0%	8.1%	-0.1%	-8.4%
N=c1ccn(Cc2ccc([N+](=O)[O-])cc2)cc1	?	4.15µM*	-19.7%	-0.7%	-27.4%
Cc1nc2cc(-c3cccc(Cl)c3)nn2c(N2CCN(C(=O)c3ccco3)CC2)c1C	29.8%	74.8%	nt	nt	nt
CN(C)c1ccc(CNC(=O)C2(C)Cc3c(-c4ccc(N(C)C)cc4)ccnc3O2)cc1 (stereo not drawn)	nt	nt	11.2µM*	-22.9%	?
CCCCOc1ccc(Cc2cnc(N)nc2N)cc1	?	?	-4.2%	i	-16.8%
Cn1ccnc1SCCNC(=O)CCc1nnc(CCCCc2ccccc2)o1	?	-22.8%	3.5%	-2.6%	-11.5%
CCOC(=O)c1c(S(=O)(=O)N2CCC(C)CC2)c(C)n(C)c1C	8.28µM*	10.0%	-6.2%	nt	nt
COCCCN1C(=O)c2[nH]nc(-c3ccccc3O)c2C1c1cccc(Cl)c1 (stereo not drawn)	7.38µM*	9.28µM*	67.0%	nt	nt
CN(c1ccccc1)S(=O)(=O)c1cccc(C(=O)NC2CCCC2)c1	nt	nt	12.5%	-6.3%	-18.8%
Cc1c2ccccc2cc[n+]1C	nt	nt	nt	-5.3%	1.6%
Cc1ccc2[nH]c(=O)c(CN(Cc3cccs3)Cc3nnnn3Cc3ccccc3)cc2c1	-12.9%	11.7µM*	-13.0%	-22.3%	-26.6%
Cc1cc(=O)[nH]c(NN)n1	9.28µM*	?	78.1%	-20.6%	-10.5%
O=C(Cn1nc(-c2ccccc2)nc(Cc2ccccc2)c1=O)Nc1ccccc1	nt	nt	nt	-18.6%	-16.5%
CCOC(=O)[C@H]1[C@H]2COc3cc(OC)ccc3[C@@H]2N2C(=O)c3cc(OC)ccc3NC(=O)[C@@]12C	6.57µM*	1.31µM*	-1.1%	10.8%	-11.6%
Cc1ccccc1Nc1nc(-c2sc(NC(=O)c3ccccc3)nc2C)cs1	11.7µM*	9.28µM*	nt	nt	nt
Cc1csc(NC(=O)CCN2C(=O)c3ccccc3S2(=O)=O)n1	9.5%	11.4%	12.5%	i	-4.1%
COc1ccc(Cl)cc1NC(=S)NCCSc1ccc(C)cc1	11.7µM*	-15.6%	58.0%	i	-13.1%
O=C(NCCc1c[nH]c2ccccc12)OCCSS(=O)(=O)O	11.7µM*	6.6%	-0.4%	-13.9%	-7.1%
Cc1ccc(-c2cn3c(n2)sc2cc(C(=O)NCCCc4ccccc4)ccc23)c(C)c1	nt	nt	nt	-14.8%	-13.5%
Cc1cccc(NC(=O)CSc2nc3ccccc3nc2N2CCCCC2)c1	?	13.1µM*	30.1%	-5.7%	4.8%
CCOC(=O)Cn1c(=O)cc(C)c2ccccc21	26.7%	0.3%	0.0%	nt	nt
Cc1nc([N+](=O)[O-])cn1CC(O)c1ccc2c(c1)OCCO2 (stereo not drawn)	nt	nt	nt	-1.9%	-21.1%
COc1cccc(C(=O)NNC(=O)c2ccccc2)c1	?	67.6%	4.1%	nt	nt
O=C(NNC(=O)c1cnccn1)c1ccc(Cl)c(Cl)c1	3.7µM*	?	122.1%	nt	nt
CCOC(=O)CN1CC23C=CC(O2)C(C(=O)NCc2ccc(C)cc2)C3C1=O (stereo not drawn)	10.4µM*	nt	2.0%	i	-4.6%
SMILES	Pf growth 96h	Pf growth 48h	AMA1 RON2 block	VACV mCherry inh	VACV Venus inh
Cc1ccc(-c2c[n+](CC(=O)c3ccc(Br)cc3)c3n2CCCCC3)cc1	-18.0%	5.22µM*	-5.2%	-26.6%	-13.9%
CCOc1ccc(-c2nnc(SCC(=O)Nc3cc(C)ccc3OC)o2)cc1	nt	nt	nt	-29.8%	-13.2%
CCn1c(CNC(=O)C23CC4CC(CC(C4)C2)C3)nnc1SCC(=O)Nc1ccc(C)cc1	nt	nt	nt	-5.9%	-17.9%
CC(=O)Nc1sc(NC(=O)c2ccc([N+](=O)[O-])cc2)nc1-c1cccs1	?	?	-7.7%	nt	nt
Cc1nn(Cc2cccc(C(=O)NC34CC5CC(CC(C5)C3)C4)c2)c(C)c1Br	8.28µM*	14.7µM*	-11.1%	i	-16.9%
O=C(c1ccc(-c2ccccc2)c(F)c1)C1CCCN(C(=O)c2cncs2)C1 (stereo not drawn)	13.1µM*	?	-6.2%	-19.0%	-17.3%
NC(=S)N/N=C/c1c(O)c(Br)cc2oc3c(c12)CCCC3	?	3.29µM*	22.9%	?	-10.3%
COC(=O)c1cc2oc3ccccc3c2n1CC(=O)Nc1ccccc1OC	?	nt	2.4%	nt	-27.9%
O=C(CN1CCN(c2ccccc2O)CC1)Nc1ccc(S(=O)(=O)N2CCCCCC2)cc1	10.4µM*	?	-16.6%	-7.6%	-26.5%

Screens: PubChem, National Center for Advancing Translational Sciences (NCATS)
